Test [1] is described as follows: Wnt pathway potentiators raising nuclear beta-catenin – imaging, WNT3A-conditioned medium, mouse C2C12, NPC library, primary screen (AID 1117326; in the data active = nuclear beta-catenin stimulation mostly above about 4.2%, no sharp cut-off; inactive = mostly below about 10%). Particulars: stronger effect = higher value.
A short description of test [2]: stimulators of insulin release from INS-1E, primary screen, cell-based, 5 mM glucose, NPC library (AID 1117329). Conditions: rat INS-1E insulin secretion, at 10 µM, stronger effect = higher value.
The nature of test [3]: growth inhibition of GSK3B-pretreated HCT116 cells – cell-based, CellTiter-Glo, 0.2 to 20 µM (AID 1117336;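 active = compounds lowering colon cancer cell viability after pretreatment blocking the GSK3B kinase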). Conditions: HCT116 viability after GSK3B inhibitor, at 20 µM, stronger effect = higher value. For orientation: In ATP-based viability assays light output follows the ATP content of the culture.
The nature of test [4]: inhibition of endothelial tube formation, primary screen, imaging, VEGF stimulated, CD31 staining, tube area, NPC library (AID 1117340;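 active = compound that reduces growth-factor-driven endothelial tube area in a mixed cell culture, no cutoff stated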). Particulars: VEGF-stimulated ADSC/ECFC co-culture, at 10 µM, stronger effect = higher value.
Test [5] can be described thus: GLP1 release stimulators, primary, NCI-H716, NPC library (AID 1117341;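 active = compound raises GLP1 secretion from the human gut endocrine cells, with no numeric limit stated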). Particulars: NCI-H716 cells, at 10 µM, stronger effect = higher value.
A short description of test [6]: HCT116 colon cancer cell growth inhibition, primary screen, CellTiter-Glo luminescence, NPC library (AID 1117342;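 active = compounds that lower survival of HCT116 colon cancer cells in the luminescence readout, no numeric limit stated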). Conditions: at 20 µM (top of the series).
The nature of test [7]: reduced SW480 viability measured with CellTiter-Glo, NPC library, primary (AID 1117343;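 active = compounds that lower viability of the colon cancer cells in the luminescence readout, with no numeric limit stated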). Conditions: CellTiter-Glo luminescence; at 20 µM (top of the series) unless noted.
A short description of test [8]: NPC library primary testing for decreased DLD-1 cell viability via CellTiter-Glo (AID 1117346;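 active = compounds that lower survival of DLD-1 colon cancer cells in the luminescence readout, no cutoff given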). Conditions: DLD-1 viability, CellTiter-Glo luminescence; at 20 µM (top of the series).
The nature of test [9]: EMT-state selective cytotoxicity in co-culture – imaging, PC-3E GFP, TEM4-18 mCherry, primary screen (AID 1345086;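 active = compounds killing one labelled cell type while sparing the other, by normalised counts and ratio limits, not self-fluorescent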;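 for all read-outs here: cells exposed to compound for 72 h before imaging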;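 for red/green cell ratio (normalised): normalised mesenchymal count divided by normalised epithelial count so high means epithelial killing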). Particulars: PC-3E GFP / TEM4-18 mCherry co-culture, imaging cell counts, at 1 µM; for red/green cell ratio (normalised): actives lie on both sides, counts scaled to control wells, 1 = unselective.
A short description of test [10]: viability loss with induced miR-34 in A549 – imaging, A549 dox-inducible miR-34, nuclei and caspase counts, primary screen (AID 1347080;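 active = compounds whose cell count with miR-34 switched on is under 0.7 times the count with it off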). Conditions: A549 miR-34 inducible, Hoechst nuclei count, 48 h.
Test [11] concerns the target NAD(+) hydrolase SARM1 (Homo sapiens) (UniProt Q6SZW1). Description: blocking NAD cleavage by SARM1 SAM-TIR – cell lysate, NAD-Glo luminescence (AID 1508614;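 active = compound whose remaining NAD level is above about 45 nM, limit read from the data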;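 note: higher remaining NAD means stronger inhibition of SARM1 NADase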). Particulars: SAM-TIR HEK293T lysate NADase, at 1 µM, stronger effect = higher value.
Test [12] is described as follows: P. berghei load reduction in hepatocytes – cell-based, HepG2, luciferase luminescence, HepG2 viability, primary screen (AID 624349; in the data active = parasite load remaining mostly below about 12%, no sharp cut-off; inactive = mostly above about 10%;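 note: 100% = mean of DMSO negative control wells on the same plate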). Conditions: P. berghei liver stage in HepG2, luciferase luminescence, concentration not given here; parasite load remaining: stronger effect = lower value; viability: measured here: HepG2 viability without parasites.
In test [13] the test system is Aerobactin synthetase IucA (Klebsiella pneumoniae). Description: inhibition of K. pneumoniae IucA enzyme – biochemical, Tocris library, absorbance (AID 1345561; call rule not given here;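 note: 100% = enzyme without compound and 0% = no enzyme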). Particulars: purified IucA enzyme assay, absorbance (OD) read-out; stronger effect = lower value;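 tested at 8 µM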.
Test [14] is described as follows: viability loss in pontine glioma line – cell-based, SU-DIPG-XVII, MIPE5.0, CellTiter-Glo, qHTS, dose response (AID 1347060; cut-off not given, nearly all actives have AC50 up to about 26 µM). Particulars: CellTiter-Glo ATP luminescence.
Test [15] in a line: growth inhibition of DIPG cells – cell-based, MIPE5.0 library, qHTS (AID 1347068; cut-off not given, nearly all actives have IC50 up to about 30 µM). Particulars: SU-DIPG-XXV viability.
A short description of test [16]: galactose survival enhancers in mitochondrial complex I cybrids – cell-based, galactose medium, ATP luminescence, primary screen (AID 1645843;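 active = z-score of at least 1.8 in each of two replicates, scored against plate mean and spread of sample wells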;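 note: positive z means more ATP and so rescue of galactose-driven cybrid death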). Particulars: complex I mutant cybrid cells, 72 h, stronger effect = higher value.
Where [17] appears, read: measured here: epithelial PC-3E GFP cell survival.
[18] abbreviates: measured here: mesenchymal TEM4-18 mCherry cell survival.
The mark [19] stands for this setting: stronger effect = lower value, cell number ratio, induced over uninduced.
Setting [20] is: measured here: relative caspase fold change +Dox/-Dox.
[21] abbreviates: measured here: total cells with miR-34 induction, stronger effect = lower value.
Setting [22] is: measured here: total cells without miR-34 induction.

SMILES strings stand for the structures. Results filed as inconclusive are left out. Calls of active or inactive are those of the source.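 Rule for the calls, unless noted: active = compound raises insulin release from rat beta cells at 5 mM glucose, no numeric limit stated; inactive = the rest.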

Data on five compounds can be found in PubChem BioAssay.

Sequence of NAD(+) hydrolase SARM1 (Homo sapiens) (Q6SZW1 whole entry, looked up): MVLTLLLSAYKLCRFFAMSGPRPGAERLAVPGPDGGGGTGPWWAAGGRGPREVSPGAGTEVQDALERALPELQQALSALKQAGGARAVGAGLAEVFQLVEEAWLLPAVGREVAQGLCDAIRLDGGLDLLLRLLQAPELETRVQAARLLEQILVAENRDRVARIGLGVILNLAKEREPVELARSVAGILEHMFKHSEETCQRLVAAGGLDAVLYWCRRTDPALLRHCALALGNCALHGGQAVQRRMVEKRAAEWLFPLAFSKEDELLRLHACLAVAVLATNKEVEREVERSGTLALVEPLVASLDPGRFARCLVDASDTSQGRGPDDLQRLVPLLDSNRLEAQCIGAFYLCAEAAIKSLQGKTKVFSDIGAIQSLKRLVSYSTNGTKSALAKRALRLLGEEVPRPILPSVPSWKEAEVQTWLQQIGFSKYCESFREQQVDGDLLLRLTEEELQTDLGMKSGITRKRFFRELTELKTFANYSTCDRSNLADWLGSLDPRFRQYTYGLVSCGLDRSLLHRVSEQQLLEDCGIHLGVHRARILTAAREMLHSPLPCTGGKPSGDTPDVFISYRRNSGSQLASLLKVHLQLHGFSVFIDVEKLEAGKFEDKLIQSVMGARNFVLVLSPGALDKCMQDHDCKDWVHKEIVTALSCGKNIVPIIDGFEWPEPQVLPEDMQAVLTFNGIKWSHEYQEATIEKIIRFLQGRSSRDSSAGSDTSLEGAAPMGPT

Turning to `S=C=Nc1ccc(N=C=S)cc1`, the nuclear beta-catenin stimulation in test [1] (at 10 µM) is 16.4% (inactive); in test [1] (stimulation, at 2 µM), -0.1%. The insulin secretion stimulation in [2] was 3.2% (inactive). Moreover, the viability decrease in test [3] is 77.2% (active). For the same compound, in test [4], the tube area decrease was 100% (active). For the same compound, in [5], the GLP1 secretion stimulation was -3.9% (inactive). For the same compound, the inhibition of viability in test [6] was 57% (active). In addition, the viability decrease (inhibition) in [7] is 73.5% (active); in test [8], 81.3% (active). Further, the red/green cell ratio (normalised) in [9] was 0.76 (inactive). The normalised cell number in [9] (setting [17]) turned out to be 1.12; in test [9] (setting [18]), 0.86. For the same compound, the fold change was 0.826 (inactive) in test [10] (setting [19]) and 1.4 in test [10] (setting [20]). In addition, the figures for the cell count in test [10] (setting [21]) and in test [10] (setting [22]) were 7160 and 8680, respectively. In addition, in [11], the remaining NAD was 10 nM (inactive).

The term viability denotes a read-out of living cells in per cent, often relative to untreated cells. For the compound `CC(O)Cn1cnc2c1c(=O)n(C)c(=O)n2C` (stereo unspecified), in test [12], the parasite load remaining was 123% (inactive). Also, the viability in [12] was found to be 89%. In addition, the nuclear beta-catenin stimulation in test [1] (at 10 µM) was 3.9% (inactive); in test [1] (stimulation, at 2 µM), 0.4%. For the same compound, the insulin secretion stimulation in [2] is -0.4% (inactive). Further, the viability decrease in test [3] was 24.9% (inactive). Besides, in [4], the tube area decrease was 7.5% (inactive). The GLP1 secretion stimulation in test [5] was 1.8% (inactive). In addition, the inhibition of viability in test [6] is 8.77% (inactive). In addition, the viability decrease (inhibition) in [7] was 26.1% (inactive); in test [8], 6.9% (inactive). Also, the red/green cell ratio (normalised) in test [9] is 0.96 (inactive). In addition, the normalised cell number in test [9] (setting [17]) amounted to 1.09; in [9] (setting [18]), 1.04. Further, the results for the fold change in test [10] (setting [19]) and in test [10] (setting [20]) were 0.894 (inactive) and 1.1, respectively. The figures for the cell count in test [10] (setting [21]) and in test [10] (setting [22]) were 7540 and 8430, respectively. In addition, the remaining NAD in [11] is 10 nM (inactive).

Take `CC(C)=CCC/C(C)=C/CO`: the parasite load remaining in test [12] is 123% (inactive). Besides, in test [12], the viability was determined as 71.1%. Besides, the nuclear beta-catenin stimulation in test [1] (at 10 µM) is -0.1% (inactive); in test [1] (stimulation, at 2 µM), 3%. Further, in test [2], the insulin secretion stimulation was 0.7% (inactive). The viability decrease in test [3] was -10.3% (inactive). For the same compound, the tube area decrease in test [4] is 12.4% (inactive). In test [5], the GLP1 secretion stimulation was -1.8% (inactive). In test [6], the inhibition of viability was 1.77% (inactive). In addition, the viability decrease (inhibition) in [7] is -1.7% (inactive); in test [8], -8.2% (inactive). Also, the red/green cell ratio (normalised) in test [9] was 0.92 (inactive). The normalised cell number is 1.13 in test [9] (setting [17]) and 1.03 in [9] (setting [18]).

`CCCCCCCCCCOc1cc2c(=O)c(C(=O)OCC)c[nH]c2cc1OCC`: the parasite load remaining in test [12] is 0.015% (active). In addition, in [12], the viability was determined as 101%. Besides, the nuclear beta-catenin stimulation is -2.3% (inactive) in [1] (at 10 µM) and -0.1% in test [1] (stimulation, at 2 µM). The insulin secretion stimulation in [2] was -0.4% (inactive). Moreover, the viability decrease in test [3] is -29.2% (inactive). Besides, the tube area decrease in [4] was -2% (inactive). Moreover, in [5], the GLP1 secretion stimulation was 1.3% (inactive). For the same compound, in test [6], the inhibition of viability was -5.6% (inactive). Also, the viability decrease (inhibition) is -212% (inactive) in test [7] and -42% (inactive) in test [8]. Also, the red/green cell ratio (normalised) in test [9] is 1 (inactive). Besides, the normalised cell number in test [9] (setting [17]) and in test [9] (setting [18]) was 0.98 in each case. The fold change in [10] (setting [19]) is 0.938 (inactive); in test [10] (setting [20]), 1.91. Besides, the cell count in [10] (setting [21]) amounted to 11200; in test [10] (setting [22]) it was 11900. In addition, in [11], the remaining NAD was 10 nM (inactive).

One may read the remaining activity as the signal under treatment as a percentage of the control signal. Turning to `CN(C(=O)c1c(O)c2ccccc2n(C)c1=O)c1ccccc1`, the nuclear beta-catenin stimulation in test [1] (at 10 µM) is 0.7% (inactive); in test [1] (stimulation, at 2 µM), 0.9%. In test [2], the insulin secretion stimulation was 4.4% (inactive). Also, the viability decrease in test [3] was 2.2% (inactive). The tube area decrease in test [4] was -6.9% (inactive). The GLP1 secretion stimulation in test [5] was 0.6% (inactive). For the same compound, the inhibition of viability in [6] was -2.7% (inactive). Also, the viability decrease (inhibition) is 1.1% (inactive) in test [7] and -45.2% (inactive) in test [8]. Also, the remaining activity in test [13] is 121% (inactive). In addition, the compound was called inactive in [14] and in test [15]. The results for the fold change in [10] (setting [19]) and in test [10] (setting [20]) were 0.967 (inactive) and 0.749, respectively. The figures for the cell count in test [10] (setting [21]) and in [10] (setting [22]) were 8780 and 9070, respectively. The z-score in test [16] is -0.335 (inactive).
